HCMV inh – human cytomegalovirus inhibition; AID 1259415; HFF cells, HCMV-luciferase reporter, 72 h; stronger effect = lower value; 410,000 tested, 4.5% active; activity change, negative = inhibition, % at 57.5 µM; in the data active = activity change below about -60%; inconclusive = no clear call, values can overlap the other calls; inactive = above about -39%
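HFF cells seeded 16 h at 37C, treated with compounds, infected with luciferase-reporter HCMV at MOI 1 PFU/cell; luciferase read at 72 h post infection, normalized to buffer-only and Salinomycin controls.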
VACV mCherry inh – vaccinia inhibition (mCherry reporter) | Vaccinia virus mCherry reporter infection, fluorescence | Potency, µM (doses to about 36.5 µM), usual class: inhibitors | 310,000 tested, 0.63% active; calls by dose curve; tested in A549 cells; note: nearly all actives have a fitted effect of over 35% in size
HCV inh – blocks hepatitis C virus; Huh7.5.1 HCVcc-Cre infection, luciferase reporter, 44 h; 340,000 tested, 3.4% active; Potency, µM (top dose mostly 41.8 µM), usual class: inhibitors; active = well fitted inhibition curve with a large enough effect; inconclusive = small, poorly fitted or top-dose-only effect, or another doubt; inactive = no such curve, though single readings can be large or run the other way
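Reporter virus HCVcc-Cre (~0.5 moi) infects cells exposed to compound; seeding density 1,000 cells/well with 4 h settling beforehand. Luminescence, 15 sec read, taken 44 h post-infection following a 15 min RT substrate incubation.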
VACV Venus inh – inhibitors of vaccinia virus (Venus reporter); Vaccinia virus Venus reporter expression, fluorescence; Potency, µM (series often up to 36.5 µM), most hits filed as inhibitors; 330,000 tested, 0.46% active; AID 720580; calls by dose curve; tested in A549 cells; note: nearly all actives have a fitted effect of over 30% in size
MARV entry inh – inhibitors of Marburg virus binding or cell entry; Marburg virus pseudotyped entry inhibition, cell reporter; Potency, µM (titrated, usually from 37.8 µM), actives largely listed as inhibitors; 300,000 tested, 1.8% active; AID 540276; calls by dose curve; tested in HEK293 cells
LASV entry inh – inhibitors of Lassa virus binding or cell entry; Potency, µM (highest dose often 37.9 µM), most hits filed as inhibitors; AID 540256; 300,000 tested, 1.2% active; Lassa virus pseudotype entry inhibition, cell reporter; calls by dose curve; tested in HEK293 cells; note: nearly all actives have a fitted effect of over 50% in size
Large screens that a line does not name were inactive. This is a sample that favours compounds with a hit; in the whole collection about 7.8% have one here.

NC(N)=NN=C(c1ccc(F)cc1)c1ccc(C(F)(F)F)cc1	HCMV inh -76.7, VACV mCherry inh inconclusive, HCV inh inconclusive, VACV Venus inh 12.6µM, MARV entry inh inconclusive, LASV entry inh 10µM
Cn1c(=O)c2c(nc(SCCN3CCCCC3)n2Cc2ccc(Cl)cc2)n(C)c1=O	HCMV inh -95.1, VACV mCherry inh inconclusive, HCV inh 35.5µM, MARV entry inh inconclusive, LASV entry inh inconclusive
Cc1cc(C)c2c(N=CN(C)C)c(C(=O)N3CCN(c4ncccn4)CC3)sc2n1	HCV inh inconclusive
NC(=S)N=Nc1c(O)[nH]c2ccccc12	VACV mCherry inh 12.6µM, VACV Venus inh inconclusive, LASV entry inh inconclusive
CC/C=C/CC(=O)N[C@@H](c1ccccc1)[C@@H](O)C(=O)O[C@H]1C[C@@]2(O)[C@@H](OC(=O)c3ccccc3)C3[C@](C)(C(=O)[C@H](OC(C)=O)C(=C1C)C2(C)C)[C@@H](O)C[C@H]1OC[C@@]31OC(C)=O (stereo not given in full)	HCMV inh -91.0, VACV Venus inh inconclusive (no result: MARV entry inh, LASV entry inh)
C=CCN(c1ccccc1)S(=O)(=O)c1cccc(C(=O)NC2CCN(Cc3ccccc3)CC2)c1	HCMV inh -65, VACV mCherry inh inconclusive, HCV inh 14µM, VACV Venus inh inconclusive, MARV entry inh inconclusive, LASV entry inh inconclusive
NNC(=O)Cn1c2ccccc2c2ccccc21	VACV mCherry inh inconclusive
C/C(=N\NC(N)=S)c1ccc(Cl)s1	HCMV inh -67, VACV mCherry inh 0.35µM, VACV Venus inh inconclusive
CCOC(=O)c1ccc(NC(=O)c2cc3cc(C)ccc3n2C)cc1	none (no result: HCV inh)
COc1ccc(OCC(=O)NCc2ccc3c(c2)CCN3C(=O)c2cccc(C)c2)cc1	HCMV inh inconclusive, VACV mCherry inh inconclusive, LASV entry inh inconclusive (no result: HCV inh, MARV entry inh)
COc1cccc(NC(=O)CSC2=C(C#N)[C@H](c3ccco3)C3=C(CCCC3=O)N2)c1	none (no result: HCMV inh, VACV mCherry inh, HCV inh, VACV Venus inh, LASV entry inh)
COc1cc(NC(C)CCCNC(C)C)c2ncccc2c1OC (stereo not given)	HCMV inh -81.5, HCV inh inconclusive
COc1ccccc1NC(=O)c1ccccc1C(=O)Nc1ccccc1OC	none
CCCCn1nc(NC(=O)c2cccc(Cl)c2)c2cc3cccc(C)c3nc21	none (no result: HCV inh)
COc1ccccc1CN(Cc1c(Cl)cccc1Cl)S(=O)(=O)c1ccc(Br)cc1	none (no result: HCV inh, MARV entry inh)
O=C(Nc1ccc(OC(F)(F)F)cc1)C(NS(=O)(=O)c1cccc2nsnc12)c1ccccc1 (stereo not given)	MARV entry inh inconclusive, LASV entry inh inconclusive (no result: HCV inh)
COC(=O)[C@@H]1CCCN1Cc1ccc2c(c1)CN(Cc1cccn1-c1ccccn1)CCO2	none (no result: HCMV inh, HCV inh, MARV entry inh, LASV entry inh)
COc1ccc(C(C(=O)NCc2ccccc2)N(C(=O)Cn2nnc3ccccc32)c2ccc(F)cc2)cc1 (stereo not given)	HCMV inh inconclusive (no result: HCV inh)
CC1=C(C(=O)Nc2ccccc2Br)C2(CCC(C)CC2)OC1=O (stereo not given)	none (no result: HCV inh)
CCNC(=S)N=Nc1c(O)[nH]c2ccc(C(C)C)cc12	HCMV inh -66, VACV mCherry inh inconclusive, HCV inh inconclusive, VACV Venus inh inconclusive, LASV entry inh 3.5µM
O=C(Nc1cc(Oc2ccc(Cl)cc2)cc([N+](=O)[O-])c1)c1ccco1	HCV inh 10µM, MARV entry inh inconclusive
CCNCCC(CCC(C)C)c1ccc2c(c1)OCO2 (stereo not given)	VACV mCherry inh inconclusive, HCV inh inconclusive, MARV entry inh 8.91µM
Cc1ccc2nc3c(c(Nc4ccc(O)cc4)c2c1)CCC3	HCMV inh inconclusive, VACV mCherry inh inconclusive, HCV inh inconclusive (no result: MARV entry inh, LASV entry inh)
CCOC(=O)c1[nH]c(C)c(C(=O)OCC(=O)NCc2ccc(Cl)cc2)c1C	none (no result: VACV mCherry inh, VACV Venus inh, MARV entry inh, LASV entry inh)
O=C(NC1CCN(Cc2ccccc2)CC1)c1cccc(S(=O)(=O)Nc2ccc(Br)cc2)c1	HCMV inh -69, HCV inh inconclusive, VACV Venus inh inconclusive, MARV entry inh inconclusive, LASV entry inh inconclusive
Cc1cc(Cl)c(OCCCCNC(C)(C)C)c(Br)c1	HCV inh 10µM, MARV entry inh inconclusive, LASV entry inh inconclusive (no result: HCMV inh, VACV mCherry inh, VACV Venus inh)
COc1ccc(N2CC(NC(=O)c3cccs3)CC2=O)cc1OC (stereo not given)	none (no result: HCV inh, MARV entry inh)
Cc1ccc(-c2nc(NC(=O)c3cc(C(C)(C)C)nn3C)sc2C)cc1Cl	HCMV inh -61.3, HCV inh inconclusive, MARV entry inh inconclusive, LASV entry inh inconclusive
CCN1CCN(Cc2c(O)ccc3c(C)c(-c4ccccc4)c(=O)oc23)CC1	none (no result: HCV inh, MARV entry inh)
CN(C(=O)/C=C/c1ccc([N+](=O)[O-])s1)c1ccccc1	HCMV inh inconclusive, HCV inh 22.4µM (no result: VACV mCherry inh, VACV Venus inh, MARV entry inh, LASV entry inh)
COc1ccc2c(c1)-c1c(sn(-c3ccc(OC)c(OC)c3)c1=S)C(C)(C)N2	HCV inh 2.51µM, MARV entry inh inconclusive, LASV entry inh inconclusive
COc1ccccc1C1CC(=O)Nc2cc(C)c(C)cc21 (stereo not given)	HCV inh inconclusive, MARV entry inh inconclusive, LASV entry inh inconclusive
O=C([C@@H]1CC=C[C@@H]2CCN(C3CC3)C(=O)[C@@H]21)N1CCOCC1	none (no result: HCMV inh, HCV inh, MARV entry inh, LASV entry inh)
Cc1ccc(C2C3=C(NCCN=C3c3ccccc3)C(=O)N2c2ccccc2)cc1 (stereo not given)	HCV inh inconclusive, MARV entry inh 10.3µM, LASV entry inh inconclusive
Cc1ccc(C(=O)N/C(=C\c2ccc(-c3ccccc3[N+](=O)[O-])o2)C(=O)NCCCN(C)C)cc1	HCMV inh inconclusive, MARV entry inh inconclusive
Cc1c(C(=O)N2CCCC2)oc2c1-c1nn(CC(=O)NCc3ccccc3F)cc1CC2	HCMV inh -64 (no result: HCV inh, MARV entry inh)
COc1ccc([C@@H]2[C@@H](C(=O)N3CCOCC3)CC(=O)N2C(=O)CCc2ccccc2)cc1	none (no result: VACV mCherry inh, HCV inh, VACV Venus inh, MARV entry inh, LASV entry inh)
COc1cccc(CNC(=O)C(Cc2ccccc2)NS(=O)(=O)c2ccc3c(c2)oc(=O)n3C)c1 (stereo not given)	none (no result: HCV inh)
CSc1ccc(C2NN=C(c3ccccc3)S2)cc1 (stereo not given)	MARV entry inh 2.8µM, LASV entry inh 6.3µM

Screening data as filed in PubChem BioAssay.
